Compound activity (PubChem BioAssay)
TRPML1 blocker = qHTS for Inhibitors of the Human Mucolipin Transient Receptor Potential 1 (TRPML1). TRPML1-inducible cells, Ca2+ dye fluorescence, FDSS; hits give low values; inhibition of EC80 agonist-evoked calcium signal. activity change, negative = inhibition, % (test concentration not listed). AID 624415, 2012. actives 0.02% (n = 390,000). Mucolipin-1 (Homo sapiens), Q9GZU1; in the data active = activity change below about -50%; inconclusive = between about -30% and that limit;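 also: stimulus is agonist 54-4 at its EC80 concentration; % is scaled to controls: 0 for no effect and ±100 for the full control effect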
Target sequence (Q9GZU1 whole entry, looked up): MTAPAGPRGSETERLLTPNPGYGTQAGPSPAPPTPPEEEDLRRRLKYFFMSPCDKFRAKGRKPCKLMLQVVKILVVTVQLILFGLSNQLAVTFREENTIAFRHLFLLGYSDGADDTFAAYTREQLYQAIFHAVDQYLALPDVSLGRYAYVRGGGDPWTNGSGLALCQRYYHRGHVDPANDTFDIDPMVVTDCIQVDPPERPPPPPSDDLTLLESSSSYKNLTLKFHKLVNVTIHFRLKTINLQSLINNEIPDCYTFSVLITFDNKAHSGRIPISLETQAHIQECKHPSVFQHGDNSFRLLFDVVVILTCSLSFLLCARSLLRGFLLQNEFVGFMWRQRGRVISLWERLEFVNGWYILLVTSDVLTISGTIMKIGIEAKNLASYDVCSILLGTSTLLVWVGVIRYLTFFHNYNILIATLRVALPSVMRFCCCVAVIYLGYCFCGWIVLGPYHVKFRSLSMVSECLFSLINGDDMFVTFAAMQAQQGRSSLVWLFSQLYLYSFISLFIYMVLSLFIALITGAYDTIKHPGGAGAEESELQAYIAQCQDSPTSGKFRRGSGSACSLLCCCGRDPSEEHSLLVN
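TRPML1-DL cells, Tet-induced overnight (~16 h, 37 °C) at 1,500 cells/well, were loaded with Ca8 no-wash dye plus quencher for 45-90 min at room temperature. Compounds were pinned during FDSS kinetic reading; agonist 54-4 at EC80 (4 uM final) then added.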
TRPML1 agonist = qHTS for Agonists of the Human Mucolipin Transient Receptor Potential 1 (TRPML1) | activation, % (no concentration beside the values) | actives 0.12% (n = 410,000) | TRPML1-expressing cells, Ca2+ dye fluorescence, FDSS | Mucolipin-1 (Homo sapiens), Q9GZU1 | AID 624414, 2012; in the data active = activation above about 50%; inconclusive = mostly about 30% to 49%; also: 0% is about no effect
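TRPML1-DL cells, Tet-induced overnight (~16 h, 37 degrees C), loaded 45-90 min at room temperature with Ca8 no-wash calcium dye plus quencher. FDSS fluorescence: 10 s baseline, compound pin-transfer, 110 s agonist read, then EC80 54-4 (4uM final) and 110 s antagonist read.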
Vif-A3G inh = qHTS for Inhibitors of Vif-A3G Interactions: qHTS; Potency, µM (titrated, usually from 46.1 µM), for the others: at the top dose activity, negative = active, most hits filed as inhibitors; AID 602310, 2012; HeLa A3G-eYFP + Vif (tagged APOBEC3G with the HIV-1 protein that degrades it), YFP fluorescence, overnight; actives 0.076% (n = 410,000); also: potency is read from the fitted curve at half-maximal effect; % is scaled to controls: 0 for no effect and ±100 for the full control effect; nearly all actives have a fitted effect of over 60% in size
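Read-out is eYFP fluorescence (Ex 488/Em 500-530) from Vif-expressing HeLa A3G-eYFP cells; more signal means A3G escaped Vif-mediated degradation. Cells plated overnight, compound pinned in, incubated overnight at 37 deg C.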
12-LOX inh = Primary qHTS assay for inhibitors of human arachidonate 12S-lipoxygenase (ALOX12): Round 2 | Polyunsaturated fatty acid lipoxygenase ALOX12 (Homo sapiens), P18054 | actives 1.1% (n = 580,000) | AID 1671190, 2021 | Potency, µM (series often up to 108 µM), inactives show top-dose activity change, negative = inhibition, most hits filed as inhibitors | purified 12hLO, xylenol orange hydroperoxide absorbance; also: potency is read from the fitted curve at half-maximal effect; % is scaled to controls: 0 for no effect and ±100 for the full control effect
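Purified human 12hLO at 150 nM in 25 mM Hepes, 0.01% Triton X-100, pH 7.0, preincubated 15 min at room temperature with compound. Reaction started with 40 uM arachidonic acid, 30 min at room temperature. Hydroperoxide measured by Fe-xylenol orange, 573/405 nm absorbance ratio.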
Vif-A3F inh = qHTS for Inhibitors of Vif-A3F Interactions: qHTS; HeLa A3F-eYFP + Vif (tagged APOBEC3F with the HIV-1 protein that degrades it), YFP fluorescence increase; Potency, µM (doses to about 46.1 µM), without a hit: top-dose activity, negative = active; actives 0.2% (n = 390,000); AID 602313, 2012; also: potency is read from the fitted curve at half-maximal effect; % of control where 0% means no effect; nearly all actives have a fitted effect of over 65% in size
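Fluorescence increase (Ex 488/Em 500-530) after overnight compound treatment at 37 deg C flags inhibition of Vif-driven A3F-eYFP loss in stable HeLa A3F-eYFP/Vif cells seeded overnight beforehand.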
GRP78 ERSR act = qHTS for Inducers of the Endoplasmic Reticulum Stress Response (ERSR) in Human Glioma: qHTS | U87-MG GRP78 promoter luciferase reporter, 16 h | Potency, µM, inactives show top-dose activation, hits mostly activators | AID 602332, 2012 | actives 0.02% (n = 420,000); also: potency is read from the fitted curve at half-maximal effect; series mostly up to about 76 µM; % of control where 0% means no effect; nearly all actives have a fitted effect of over 35% in size
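ERSR induction read as luciferase luminescence (Bright-Glo, 10 min at room temperature) in stably transfected human U87-MG glioma cells exposed to compounds for 16 h, using GRP78 as sensor.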
Numbers without * were called inactive; ? = inconclusive; · = not tested or not shown; ! = a repeat was not active; [ ] = remark or other dose. This is a sample that favours compounds with a hit; in the whole collection about 1.3% have one here. Unless noted, calls follow the shape of the dose curve; as a rule, active = well fitted curve in the direction sought with a large enough effect; inconclusive = small, poorly fitted or top-dose-only effect, or another doubt; inactive = no such curve, though single readings can be large; an effect the other way counts as inactive or inconclusive.

SMILES	TRPML1 blocker	TRPML1 agonist	Vif-A3G inh	12-LOX inh	Vif-A3F inh	GRP78 ERSR act
CCc1ccc(C(=O)NNc2ccc(F)cc2)cc1	5	1	-12%	85%	13%	4%
O=C(Cc1cccs1)Nc1c(NCc2ccccc2)c2ccccc2oc1=O	·	·	·	-57%	·	·
O=C1S/C(=C\C=C\c2ccco2)C(=O)N1c1ccccc1	-11	0	-10%	28µM*	?	-2%
C=CCOC(=O)c1cc(-c2ccc(/C=C3\C(=O)NC(=O)C(C#N)=C3C)o2)ccc1Cl	-3	-1	0%	7.1µM*	-4%	2%
Cc1ccc2[nH]c(C)c(CC(=O)NCC(C)(C)CN(C)C)c2c1	·	·	·	10%	·	·
Nc1nc2ccccc2n1CCOc1ccc(Br)cc1	0	0	4%	6%	?	-6%
COc1cccc(/C=C2/C(=O)NN(c3ccc(C)c(C)c3)C2=O)c1	5	-1	-6%	28µM*	-28%	-9%
COc1ccc(-n2nc(C3CCCN(C(=O)C4CC4)C3)[nH]c2=O)cc1 (stereo not drawn)	·	·	·	18µM*	·	·
COCC(C)NC(=O)COC(=O)c1nn(-c2ccccc2)cc1OC (stereo not drawn)	·	·	·	22%	·	·
Cc1cn2c(N)c(C=C3C=C(Cl)C(=O)C(Cl)=C3)c(=O)nc2s1	-1	?	-11%	-11%	10µM*	-2%
O=C(NCCC1CCN(Cc2ccccc2)CC1)C1CCCN(c2ncnc3nc[nH]c23)C1 (stereo not drawn)	·	·	·	2%	·	·
CCc1nnc(NS(=O)(=O)c2ccc(N/C=C(\C=O)c3nc4cc(Cl)ccc4o3)cc2)s1	4	0	-7%	8.9µM*	0%	-1%
CC(C)(C)c1cc(-c2nc(N)nc(N)n2)c(O)c(C(C)(C)C)c1	2	0	-1%	?	5%	-12%
Cc1cc2ccccn2c1C(=O)c1ccc([N+](=O)[O-])o1	5	0	?	0%	11µM*	-14%
S=c1[nH]nc(COc2cccc3ccccc23)n1Cc1ccccc1	-8	-1	-8%	?	-28%	-7%
CC(=O)c1c(NC(=O)c2ccccc2)[nH]c(-c2ccccc2)nc1=S	1	1	-6%	40µM*	?	-2%
CN(C)NC(=S)NC1CC2CCC1C2 (stereo not drawn)	4	3	-3%	18µM*	?	-1%
CCc1cc(-c2n[nH]c(=S)n2-c2cccc(C)c2)cs1	14	1	-2%	32µM*	-5%	-3%
CCCc1nc(C)cc(N2CCC(NCCc3ccc(Cl)cc3)CC2)n1	·	·	·	8.9µM*	·	·
Cc1ccc(NC(=O)c2csc3c2CCCCC3)c(C)c1	·	·	·	-29%	·	·
Cc1ccc(C(=O)Nc2ccc(-c3nc4ccc(C)cc4s3)cc2)c(C)c1	·	·	·	-28%	·	·
COc1ccccc1CNc1ccnc(-c2ccc(N(C)C)cc2)n1	·	·	·	25µM*	·	-5%
C=CCNC(=S)NNC(=O)C1CCCC1	·	·	·	48%	·	·
CC(=O)c1sc(N/N=C/c2cccc(O)c2)nc1C	27	-1	-8%	15%	-3%	5%
O=C(NC1CCCCC1)c1cccc(NC(=O)C2CC2)c1	·	·	·	2%	·	·
CCn1cc(-c2cc(C(=O)O)c3ccccc3n2)c(C)n1	13	0	-5%	13µM*!	3%	-1%
O=C(CCc1ccccc1)NNC(=O)Nc1cccc(Cl)c1	42	-1	-3%	472%	3%	-5%
C=CCc1c(C)nc(-c2ccccc2)nc1Nc1ccccc1O	-2	2	?	0%	22µM*	-4%
COc1cccc(C(=O)NC(=S)Nc2ccc(N(C)C)cc2)c1	14	0	-1%	45µM*	-1%	3%
